Results as given in the supplement of paper PMC11732987, “Enantioselective OTUD7B fragment discovery through chemoproteomics screening and high-throughput optimisation” (Communications Chemistry, 2025).

Assays:
Experiment in all cases: log2 ratio of Biotin-Ahx-Ub-VS probe labelling (fragment/DMSO); higher = less target engagement (more negative = stronger competition), active = hit call of the paper (q ≤ 0.05, log2 ratio ≤ -1)
Conditions in all cases: compound concentration: 200 uM; treatment time: 3 h
USP19 = target: T1, USP19 (UniProt O94966)
T1 sequence (whole entry): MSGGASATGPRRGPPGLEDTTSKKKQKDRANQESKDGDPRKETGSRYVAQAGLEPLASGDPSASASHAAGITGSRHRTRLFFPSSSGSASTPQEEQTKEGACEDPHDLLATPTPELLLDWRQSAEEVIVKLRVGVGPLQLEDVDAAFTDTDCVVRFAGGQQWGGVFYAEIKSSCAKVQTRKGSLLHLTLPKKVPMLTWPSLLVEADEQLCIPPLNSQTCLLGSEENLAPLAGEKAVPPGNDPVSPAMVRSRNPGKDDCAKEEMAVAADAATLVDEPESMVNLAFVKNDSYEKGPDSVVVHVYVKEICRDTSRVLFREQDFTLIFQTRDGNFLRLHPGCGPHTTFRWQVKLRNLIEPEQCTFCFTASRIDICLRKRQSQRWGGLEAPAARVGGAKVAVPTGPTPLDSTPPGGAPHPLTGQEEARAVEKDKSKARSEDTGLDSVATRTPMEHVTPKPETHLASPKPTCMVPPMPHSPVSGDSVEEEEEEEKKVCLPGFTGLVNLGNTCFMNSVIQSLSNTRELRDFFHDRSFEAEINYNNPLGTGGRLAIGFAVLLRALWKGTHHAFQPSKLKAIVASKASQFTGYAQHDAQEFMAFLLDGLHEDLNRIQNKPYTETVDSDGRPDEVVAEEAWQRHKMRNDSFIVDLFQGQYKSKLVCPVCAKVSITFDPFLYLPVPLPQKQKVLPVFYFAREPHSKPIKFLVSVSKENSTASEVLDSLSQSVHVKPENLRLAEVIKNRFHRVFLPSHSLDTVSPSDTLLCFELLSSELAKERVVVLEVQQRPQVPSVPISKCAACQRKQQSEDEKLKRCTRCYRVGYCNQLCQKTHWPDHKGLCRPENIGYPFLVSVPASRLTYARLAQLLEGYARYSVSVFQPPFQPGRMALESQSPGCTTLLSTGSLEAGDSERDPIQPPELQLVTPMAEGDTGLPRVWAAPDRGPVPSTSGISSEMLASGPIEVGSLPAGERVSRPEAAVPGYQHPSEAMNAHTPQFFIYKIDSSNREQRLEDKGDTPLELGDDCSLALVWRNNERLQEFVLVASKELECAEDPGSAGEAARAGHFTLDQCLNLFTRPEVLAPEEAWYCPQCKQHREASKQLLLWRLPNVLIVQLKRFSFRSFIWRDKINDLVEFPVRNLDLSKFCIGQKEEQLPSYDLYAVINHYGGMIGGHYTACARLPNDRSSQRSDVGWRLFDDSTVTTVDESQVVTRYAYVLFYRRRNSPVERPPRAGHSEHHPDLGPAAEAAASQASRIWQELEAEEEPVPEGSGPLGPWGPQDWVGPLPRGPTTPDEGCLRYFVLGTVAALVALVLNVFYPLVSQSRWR
Outline: (§1)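 Fragment (200 µM) or vehicle was incubated for 3 h with triplicate HEK293T lysate samples of 495 µg, which were then treated with Biotin-Ahx-Ub-VS at 0.5 µM final for 1 h. Labelled DUBs were enriched on NeutrAvidin, digested with LysC and trypsin, and analysed by diaPASEF LC-MS/MS. Values are average log2 fragment/vehicle ratios from an unpaired t-test on global-median-normalised Spectronaut label-free quantities, using proteins with ≥2 unique peptides.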

USP22 = target: T2, USP22 (UniProt Q9UPT9)
T2 sequence (whole entry): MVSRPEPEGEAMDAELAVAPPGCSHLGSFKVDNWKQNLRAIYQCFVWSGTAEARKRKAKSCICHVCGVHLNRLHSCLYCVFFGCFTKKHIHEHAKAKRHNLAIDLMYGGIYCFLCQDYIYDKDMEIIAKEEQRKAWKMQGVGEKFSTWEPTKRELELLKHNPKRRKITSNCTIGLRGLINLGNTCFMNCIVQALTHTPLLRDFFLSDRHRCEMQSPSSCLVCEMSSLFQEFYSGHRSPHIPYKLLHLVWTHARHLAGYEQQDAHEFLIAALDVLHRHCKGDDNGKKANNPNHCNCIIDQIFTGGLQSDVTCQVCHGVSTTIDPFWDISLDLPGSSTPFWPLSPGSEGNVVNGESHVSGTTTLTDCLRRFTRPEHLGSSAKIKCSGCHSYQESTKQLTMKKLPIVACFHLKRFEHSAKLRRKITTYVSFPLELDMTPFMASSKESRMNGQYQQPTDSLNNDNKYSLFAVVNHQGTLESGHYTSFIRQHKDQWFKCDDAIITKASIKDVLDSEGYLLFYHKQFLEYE
Outline: as §1

USP24 = USP24 (UniProt Q9UPU5)
USP24, sequence (Q9UPU5 whole entry): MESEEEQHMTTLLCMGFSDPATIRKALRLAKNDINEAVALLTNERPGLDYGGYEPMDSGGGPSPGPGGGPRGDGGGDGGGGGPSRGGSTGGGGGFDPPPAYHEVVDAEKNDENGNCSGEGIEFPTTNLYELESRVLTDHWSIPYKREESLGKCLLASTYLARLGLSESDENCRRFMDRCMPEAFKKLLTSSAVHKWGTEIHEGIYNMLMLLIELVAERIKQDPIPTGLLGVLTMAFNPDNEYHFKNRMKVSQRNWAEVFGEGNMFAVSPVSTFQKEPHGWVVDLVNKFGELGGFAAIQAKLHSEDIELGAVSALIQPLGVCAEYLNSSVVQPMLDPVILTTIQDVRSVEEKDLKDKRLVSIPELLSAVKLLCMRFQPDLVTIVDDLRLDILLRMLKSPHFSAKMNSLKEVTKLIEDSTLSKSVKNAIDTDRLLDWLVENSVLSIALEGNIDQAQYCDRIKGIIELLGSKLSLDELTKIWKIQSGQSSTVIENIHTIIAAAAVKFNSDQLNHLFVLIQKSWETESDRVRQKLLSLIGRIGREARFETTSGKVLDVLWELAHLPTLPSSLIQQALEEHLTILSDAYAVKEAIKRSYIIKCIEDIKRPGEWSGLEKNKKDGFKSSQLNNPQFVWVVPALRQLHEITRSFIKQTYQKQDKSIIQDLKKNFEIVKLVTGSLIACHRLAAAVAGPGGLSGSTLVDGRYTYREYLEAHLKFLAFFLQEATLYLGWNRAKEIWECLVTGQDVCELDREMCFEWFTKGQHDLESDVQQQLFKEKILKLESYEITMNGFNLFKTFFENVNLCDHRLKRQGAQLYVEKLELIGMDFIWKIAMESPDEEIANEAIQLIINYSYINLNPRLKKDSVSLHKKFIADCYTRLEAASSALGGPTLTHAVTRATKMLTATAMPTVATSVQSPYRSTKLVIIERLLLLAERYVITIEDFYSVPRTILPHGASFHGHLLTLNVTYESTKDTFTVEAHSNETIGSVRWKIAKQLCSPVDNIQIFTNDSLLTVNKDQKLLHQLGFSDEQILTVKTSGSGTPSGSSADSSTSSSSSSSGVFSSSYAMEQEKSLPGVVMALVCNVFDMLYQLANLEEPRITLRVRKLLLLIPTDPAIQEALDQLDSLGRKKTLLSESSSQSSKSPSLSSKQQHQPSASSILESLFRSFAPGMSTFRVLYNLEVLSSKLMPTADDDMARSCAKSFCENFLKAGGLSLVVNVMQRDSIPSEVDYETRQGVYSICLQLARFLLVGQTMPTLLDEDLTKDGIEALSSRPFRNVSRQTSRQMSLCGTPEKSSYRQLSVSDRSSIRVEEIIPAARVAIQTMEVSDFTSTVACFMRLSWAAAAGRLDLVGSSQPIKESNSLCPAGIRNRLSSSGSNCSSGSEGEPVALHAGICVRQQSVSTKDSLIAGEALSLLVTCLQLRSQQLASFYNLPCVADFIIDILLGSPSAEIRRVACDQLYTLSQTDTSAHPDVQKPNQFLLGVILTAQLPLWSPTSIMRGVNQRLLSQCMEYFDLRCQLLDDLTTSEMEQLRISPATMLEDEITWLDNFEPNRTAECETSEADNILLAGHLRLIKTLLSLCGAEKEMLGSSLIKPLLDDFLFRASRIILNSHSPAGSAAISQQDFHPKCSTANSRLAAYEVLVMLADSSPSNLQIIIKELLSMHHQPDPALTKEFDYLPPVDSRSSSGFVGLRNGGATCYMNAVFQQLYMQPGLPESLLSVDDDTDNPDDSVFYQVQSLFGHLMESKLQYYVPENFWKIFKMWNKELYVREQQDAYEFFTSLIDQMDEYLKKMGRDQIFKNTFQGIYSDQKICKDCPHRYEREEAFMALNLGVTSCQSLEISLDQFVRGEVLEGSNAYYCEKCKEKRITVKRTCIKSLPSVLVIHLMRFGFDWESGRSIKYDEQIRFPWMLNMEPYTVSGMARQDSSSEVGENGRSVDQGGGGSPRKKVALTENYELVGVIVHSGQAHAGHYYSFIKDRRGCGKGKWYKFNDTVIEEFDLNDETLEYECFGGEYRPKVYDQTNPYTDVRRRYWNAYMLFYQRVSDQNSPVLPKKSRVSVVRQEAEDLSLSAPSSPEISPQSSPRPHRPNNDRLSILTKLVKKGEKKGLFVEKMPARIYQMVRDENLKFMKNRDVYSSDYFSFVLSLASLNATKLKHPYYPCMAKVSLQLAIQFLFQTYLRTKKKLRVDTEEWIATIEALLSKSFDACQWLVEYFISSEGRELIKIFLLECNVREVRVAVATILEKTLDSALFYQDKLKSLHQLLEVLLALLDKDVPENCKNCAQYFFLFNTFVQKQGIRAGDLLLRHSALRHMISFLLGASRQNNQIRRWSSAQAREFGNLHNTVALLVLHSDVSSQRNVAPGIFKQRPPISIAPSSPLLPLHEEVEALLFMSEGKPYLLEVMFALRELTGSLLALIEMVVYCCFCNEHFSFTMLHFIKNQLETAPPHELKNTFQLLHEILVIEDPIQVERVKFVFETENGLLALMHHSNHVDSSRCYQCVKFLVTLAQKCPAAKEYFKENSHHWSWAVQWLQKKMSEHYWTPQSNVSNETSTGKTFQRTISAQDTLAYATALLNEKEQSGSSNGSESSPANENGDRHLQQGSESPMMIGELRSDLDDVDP
Outline: as §1

USP25 = target: T3, USP25 (UniProt Q9UHP3)
T3 sequence (whole entry): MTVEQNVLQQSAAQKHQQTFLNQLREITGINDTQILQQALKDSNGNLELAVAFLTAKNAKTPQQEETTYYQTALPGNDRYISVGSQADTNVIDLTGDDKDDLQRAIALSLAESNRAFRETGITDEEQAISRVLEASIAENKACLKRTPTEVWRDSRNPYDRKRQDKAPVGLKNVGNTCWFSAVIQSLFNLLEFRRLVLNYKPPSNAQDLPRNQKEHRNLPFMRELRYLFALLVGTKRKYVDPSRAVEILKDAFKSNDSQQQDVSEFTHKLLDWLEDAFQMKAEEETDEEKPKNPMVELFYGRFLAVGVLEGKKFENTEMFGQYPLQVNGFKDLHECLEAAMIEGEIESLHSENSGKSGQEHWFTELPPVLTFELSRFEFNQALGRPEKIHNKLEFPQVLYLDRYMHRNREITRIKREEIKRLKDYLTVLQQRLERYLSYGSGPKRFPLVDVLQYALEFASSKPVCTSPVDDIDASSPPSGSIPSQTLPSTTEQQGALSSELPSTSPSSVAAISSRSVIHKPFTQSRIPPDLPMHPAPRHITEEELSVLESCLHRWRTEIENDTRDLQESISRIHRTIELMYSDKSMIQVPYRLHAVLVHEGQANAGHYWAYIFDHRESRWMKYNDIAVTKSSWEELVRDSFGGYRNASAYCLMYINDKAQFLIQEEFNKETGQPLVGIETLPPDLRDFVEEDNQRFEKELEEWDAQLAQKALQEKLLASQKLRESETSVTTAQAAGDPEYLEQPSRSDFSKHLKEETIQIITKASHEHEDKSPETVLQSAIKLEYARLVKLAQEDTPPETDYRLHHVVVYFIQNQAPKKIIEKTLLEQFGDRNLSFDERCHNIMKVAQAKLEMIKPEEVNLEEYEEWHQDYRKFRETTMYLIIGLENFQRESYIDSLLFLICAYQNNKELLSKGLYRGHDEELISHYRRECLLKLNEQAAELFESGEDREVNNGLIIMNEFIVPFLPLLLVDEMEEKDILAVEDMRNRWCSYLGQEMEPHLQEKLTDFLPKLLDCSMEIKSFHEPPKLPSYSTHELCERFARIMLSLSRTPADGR
Outline: as §1

USP28 = target: T4, USP28 (UniProt Q96RU2)
T4 sequence (whole entry): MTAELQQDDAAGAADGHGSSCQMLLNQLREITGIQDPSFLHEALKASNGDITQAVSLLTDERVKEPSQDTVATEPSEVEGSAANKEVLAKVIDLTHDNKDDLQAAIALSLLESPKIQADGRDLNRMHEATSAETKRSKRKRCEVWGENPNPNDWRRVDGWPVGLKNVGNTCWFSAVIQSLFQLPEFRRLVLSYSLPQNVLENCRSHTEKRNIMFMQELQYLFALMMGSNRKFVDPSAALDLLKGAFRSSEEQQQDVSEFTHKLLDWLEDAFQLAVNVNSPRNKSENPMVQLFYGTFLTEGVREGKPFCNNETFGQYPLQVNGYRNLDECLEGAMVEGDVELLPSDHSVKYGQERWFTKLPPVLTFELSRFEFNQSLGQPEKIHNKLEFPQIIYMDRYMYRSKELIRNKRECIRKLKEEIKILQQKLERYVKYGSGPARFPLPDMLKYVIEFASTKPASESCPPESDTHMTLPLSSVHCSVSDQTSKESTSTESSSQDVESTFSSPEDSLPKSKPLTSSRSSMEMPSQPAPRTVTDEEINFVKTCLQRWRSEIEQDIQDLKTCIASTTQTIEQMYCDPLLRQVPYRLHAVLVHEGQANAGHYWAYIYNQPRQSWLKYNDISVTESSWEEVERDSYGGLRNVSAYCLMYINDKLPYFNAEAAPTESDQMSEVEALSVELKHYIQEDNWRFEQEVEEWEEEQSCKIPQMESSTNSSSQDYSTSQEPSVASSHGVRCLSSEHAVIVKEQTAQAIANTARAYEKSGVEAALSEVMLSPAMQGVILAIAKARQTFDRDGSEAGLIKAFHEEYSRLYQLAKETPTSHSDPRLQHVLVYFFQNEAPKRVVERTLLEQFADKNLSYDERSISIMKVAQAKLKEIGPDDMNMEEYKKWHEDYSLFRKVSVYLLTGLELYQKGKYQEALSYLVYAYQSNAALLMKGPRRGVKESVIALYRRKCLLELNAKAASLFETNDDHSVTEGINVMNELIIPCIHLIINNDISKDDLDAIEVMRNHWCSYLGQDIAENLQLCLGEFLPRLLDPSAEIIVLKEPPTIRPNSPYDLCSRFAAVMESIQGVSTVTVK
Outline: as §1

Measured: log2 ratio of Biotin-Ahx-Ub-VS probe labelling

Cc1c(NC(=O)CCl)c(=O)n(-c2ccccc2)n1C
inactive: USP19 -0.181 | USP22 -0.000691 | USP24 -0.125 | USP25 -0.16 | USP28 -0.182
